The text below walks through data of PubChem BioAssay AID651949 (Broad Institute, 2012).

Each structure is given as a SMILES string. Measured potencies and affinities stand elsewhere. Calls of active or inactive are those of the source.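 How the source made its calls: active means compounds lowering cell ATP signal whose fitted half-maximal concentration is at most twice the top tested dose; inconclusive means flat curve with 30 to 70% signal loss, or poor fit; inactive means the rest.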

The nature of this experiment: viability loss in HEK293T cells – cell-based, CellTiter-Glo luminescence, dry powder, set 6, cytotoxicity control, dose response (AID 651949).

For the molecule `c1ccc(CSc2nnc(-c3ccccc3)o2)cc1`, the result was inactive.
In the case of `Clc1ccc(-c2nnc(SCc3ccccc3)o2)cc1`, the result was inactive.
